This is part of a sample that, as a whole, favours compounds with a hit. Of some 83,000 tested, about 20% had one in any assay.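 Cells were grown in 96-well plates and exposed to the test compound at a single concentration for 48 hours; results are reported as percent growth, with values below 10 considered active.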 Calls of active or inactive are those of the source.
Each compound was assayed on HL-60(TB) leukemia (assay: NCI-60 one-dose screen, 48 h (100 = growth as untreated, 0 = no growth, -100 = all killed)). Details: 10 µM unless noted.

| SMILES | growth |
| --- | --- |
| C=CCO[C@H]1CO[C@H]2[C@@H]1OC[C@@H]2Oc1ccc(Nc2ccnc(Nc3ccc(O[C@H]4CO[C@H]5[C@@H]4OC[C@@H]5OCC=C)c(Cl)c3)n2)cc1Cl | -51.4% (active) |
| O=C(c1ccc(O)cc1)c1ccc(O)cc1 | 117% (inactive) |
| Nc1nccc2c1ccn2-c1cccc(NC(=O)c2ccc(N3CCOCC3)c(C(F)(F)F)c2)c1 | -3.75% (active) |
